Hit rate of the full screen: of about 370,000 compounds, about 5,400 (1.5%) were called active. This excerpt belongs to a sample that is enriched for actives. Values without a mark were called inactive.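 Rule for the calls: active = activation above the mean of all tested compounds plus 3 SD (cut at about 5.5% in these data); inactive = the rest.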
Each compound was assayed on DAF-12 nuclear receptor (Haemonchus contortus) (assay: H. contortus DAF-12 nuclear receptor activators, primary screen, cell-based, luminescence, HEK293, lit1-tk-luc reporter (AID 652067;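 note: 100% = response to 3 µM Δ7-dafachronic acid high control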)). Conditions: HEK293 hcDAF-12 lit1-tk-luc reporter, at 6.8 µM, active compounds read high, 0% DMSO, 100% Δ7-dafachronic acid.

Compound | activation
Cc1noc(C)c1NC(=O)Nc1ccc2c(c1)C(=O)N([C@H](C)CO)C[C@H](C)[C@H](CN(C)Cc1ccncc1)OCCCC[C@@H](C)O2 | -0.42%
O=C(CSc1nnc(-c2ccccc2)n1Cc1ccco1)Nc1ccccc1-c1ccccc1 | -2.62%
COP(=O)(O)CNC(=O)OCc1ccccc1 | -1.19%
C=CCN1C(=O)[C@@H](CC(=O)N2CCN(C(=O)c3ccco3)CC2)[C@]2(C(=O)OC)CCCCC=C12 | 1.06%
N#CC(=C1SC=CS1)c1nc(-c2ccccc2)cs1 | 5.72% (active)
CC(=O)NC(c1ccccc1)c1nc(-c2cccc(C(C)C)c2)cs1 (stereo unspecified) | -2.11%
COCCN(CCOC)S(=O)(=O)c1ccc(C(=O)Nc2nc3c(s2)CCc2ccccc2-3)cc1 | -3.08%
C=CCn1c(=O)c(C(=O)Nc2ncccc2O)c(O)c2ccccc21 | -0.68%
CC(C)[C@@H](C)/C=C/[C@@H](C)[C@H]1CC[C@@H]2[C@]1(C)CCC1[C@]23C=C[C@]2(C[C@@H](O)CC[C@]12C)N(c1ccc([N+](=O)[O-])cn1)O3 (stereo partly specified) | -0.59%
Cc1cc(OCc2cc(C(=O)NCc3cc(C(C)C)no3)no2)cc(C)c1Cl | 8.95% (active)
CCOC(=O)C1CCN(C(=O)C(C)(C)NC(=O)Nc2ccc(F)c(F)c2)CC1 | -0.52%
CC(C)(C)c1ccc(CSc2nnc(-c3cccs3)o2)cc1 | 1.61%
Brc1ccc(COCCc2cn(Cc3ccccc3)c3ccccc23)cc1 | -0.22%
COc1cccc(OC)c1C(=O)N1CCN(Cc2cccnc2)CC1 | -1.19%
O=C(CN1CCCc2ccccc21)NCc1ccc(F)cc1 | -1.35%
COCCCNC(=O)C[C@H]1C[C@@]2(C(=O)OC)C(=C[C@H](C(C)(C)C)O[C@@H]2C)N(Cc2ccc(Cl)cc2Cl)C1=O | 0.08%
CCOC(=O)c1ccccc1NC(=O)c1c(N)n(C)c(=O)[nH]c1=O | -0.79%
Cc1ccc(NC(=O)Cc2cccc(F)c2)c(S(=O)(=O)N2CCOCC2)c1 | -1.13%
O=c1cc(-c2ccccc2)[nH]c2cc(F)ccc12 | -0.52%
Cc1ccc2nc(NC(=O)C3CSC4(C)CCC(=O)N34)sc2c1 (stereo unspecified) | -0.71%
CCn1c(SCC(=O)NCC2CCCO2)nc2ccccc21 (stereo unspecified) | 1.17%
Cc1ccc(SCCC(=O)NC(C(C)C)C(C)C)cc1 | -0.97%

Compound | activation
CCCNC(=O)Nc1ccc2c(c1)C(=O)N(C)[C@H]1CC[C@H](CC(=O)NCC3CCCCC3)O[C@@H]1CO2 | 1.19%
Cc1ccnc(Nc2nc3ccccc3s2)n1 | 9.2% (active)
COC(=O)CC1CCc2cc(C)cc(C(CC(C)C)NC(=O)[C@H](CC(C)C)NC(=O)OCc3ccccc3)c2O1 (stereo partly specified) | -1.44%
CN(C)c1ccc(NC(=O)NC2CCCCN(Cc3ccc(Cl)cc3)C2=O)cc1 (stereo unspecified) | -0.06%
Cc1cc(C)nc(NC(=S)N2CCN(c3ccc(C(F)(F)F)cn3)CC2)c1 | -1.92%
COC(=O)[C@]12C[C@H](CC(=O)NCCc3ccccc3OC)C(=O)N(Cc3ccco3)C1=C[C@H](C(C)C)O[C@@H]2C1CC1 | -3.62%
Cc1nc(N=C(N)N)nc2c(C)cccc12 | 5.96% (active)
Cc1ccc(-n2c(SCC(=O)Nc3ccc4c(c3)OCO4)nnc2-c2ccccn2)cc1 | -2.82%
O=C(/C=C/c1cnc2ccccc2n1)NC1CCCCCC1 | 8.85% (active)
CC(Oc1ccccc1)C(=O)NN1Cc2ccccc2C1=N (stereo unspecified) | -1.32%
COC1=NC2=NCCN2C(OC)=N1 | 0.26%
CC(=O)c1cc(-c2ccc3ccccc3c2)c(=O)n2c1CCC2 | -0.26%
CCOCc1nnc(NC(=O)CCC2CCCCC2)s1 | -1.11%
COc1ccc(C2=CN(Cc3ccccc3)C(c3ccc(OC)cc3)CC2=O)cc1 (stereo unspecified) | -0.85%
CCCCCCCCN1C(=O)[C@@H](CC(=O)N2CCN(C(=O)OCC)CC2)C[C@@]2(C(=O)OC)C1=C[C@H](C1CCCC1)O[C@@H]2C | -0.68%
COc1cc(OC)cc(-c2nc(=S)n3ccsc3n2)c1 | 1.3%
O=C(Nc1cccnc1Cl)c1cc(-c2ccccc2O)on1 | 6.07% (active)
Cc1cc(OC(=O)c2ccccc2Cl)ccc1N1C(=O)CCC1=O | -1.68%
O=C(CN1CCCCC1)NC(=O)Nc1ccccc1F | 7.05% (active)
O=C(Nc1c(Cl)c(C2CC2)nn1-c1ccccc1)C(Cl)(Cl)Cl | -0.16%
CC(=O)N1CCCN(C2=Nc3ccccc3Sc3ccccc32)CC1 | -0.4%
CCc1cc2c(=O)c(-c3ccon3)c(N)oc2cc1OC | 7.31% (active)

Compound | activation
CC(C)(C)C(=O)Nc1c(Br)c(C2CC2)nn1-c1ccccc1 | -0.94%
C=CCN(Cc1ccc2c(c1)OCO2)C(C#CC1CC1)C(C)(C)C (stereo unspecified) | -0.69%
Cc1ccc(C(=O)O/N=C(\N)c2ccccn2)cc1Cl | 8.22% (active)
Cc1cc(NS(=O)(=O)c2ccc(NC(=O)CSc3nnc(-c4ccc(C(C)(C)C)cc4)n3Cc3ccco3)cc2)nc(C)n1 | -0.89%
CCOC(=O)CNC(=O)N(C)[C@H]1C[C@H]2c3[nH]c4c(-c5ccc6c(c5)OCO6)cccc4c3CCN2C(=O)[C@H]1[C@H](C)O | -1.87%
CC1CCCN(c2cccc3c2S(=O)(=O)N(Cc2ccc(F)cc2)[C@@H](C)[C@H](c2ccccc2)O3)C1 (stereo partly specified) | -1.13%
NC(=O)CSc1c[nH]c2ccccc12 | 6.34% (active)
Cc1nc(NC(=O)C(C)(C)C)sc1[N+](=O)[O-] | -0.38%
CCSc1nnc(-c2cc3c(s2)-c2ccccc2CC3)o1 | 2.59%
CCOC(=O)[C@]12CCCCC/C=C\1N(Cc1ccc(OC)cc1)C(=O)[C@H]2CC(=O)N1CCOCC1 | 4.16%
Cc1ccc(Cn2cc(CN3[C@@H](CC(C)C)COc4ccc(Cl)cc4S3(=O)=O)nn2)cc1 | -0.25%
O=C1Nc2ccccc2C1=NN=Cc1ccco1 | 1.9%
O=C(N1CCOCC1)N(Cc1ccccc1)c1ccccn1 | -1.16%
Cc1cc(O)cc(O)c1C(=O)Cc1cnn(-c2ccccc2)c1 | -1.81%
CN(C(=O)COC(=O)c1cc(-c2ccco2)nc2ccccc12)C1CCS(=O)(=O)C1 (stereo unspecified) | 1.58%
CN(C)[C@H]1CCN(c2cccc3c2S(=O)(=O)N2CC[C@H](C2)O3)C1 | 1.72%
CC(=O)C1=C(C)N(Cc2ccc(Cl)cc2)C(=S)NC1c1ccc(F)cc1 (stereo unspecified) | 0.56%
Cc1ccc(-c2nc3ccccc3[nH]2)cc1N | 10.9% (active)
Oc1cccc2ccc(/C=C/c3ccc(Br)s3)nc12 | 10.2% (active)
Oc1ccccc1-c1cc(-c2ccc(Cl)cc2)n[nH]1 | 20.9% (active)
COC(=O)c1ccc(CNC(=O)c2ccc3oc(C(C)C)nc3c2)cc1 | 0.43%
COc1cc(CN2CC(C)CC(C)C2)cc([N+](=O)[O-])c1O (stereo unspecified) | -3.15%

Compound | activation
Cc1ccc(CN2CCN(Cc3ccccc3-c3ccco3)CC2CCO)o1 (stereo unspecified) | -0.79%
Cc1ccnc(NC(=O)C(C)N2C(=O)c3ccccc3C2=O)c1 (stereo unspecified) | -0.09%
COC(=O)c1c(NC(=O)COC(=O)[C@@H](NS(=O)(=O)c2ccccc2)C(C)C)sc2c1CCC2 | 1.86%
C[C@H](O)[C@@H]1CN2CCc3ccc(-c4ccc5c(c4)OCO5)cc3[C@@H]2C[C@@H]1N(C)C(=O)C1CCCCC1 | -0.66%
COc1ccc(-n2nnnc2SCC(=O)NCc2cccs2)cc1 | -2.07%
CC1CC(C)CN(CCCNC(=O)c2csc3c2CCCCC3)C1 (stereo unspecified) | 0.75%
O=C(c1cc(-c2ccc(Cl)s2)nc2ccccc12)N1CCOCC1 | -1.34%
Cc1cc(NC(=O)COc2ccccc2C#N)no1 | 3.78%
CCOC(=O)/C=C/c1ccccc1O | -0.51%
CN(CC(=O)Nc1cccc(F)c1)C(=O)C1CC(=O)N(CCc2ccccc2)C1 (stereo unspecified) | 6.61% (active)
O=C(Nc1ncccc1O)c1ccc(S(=O)(=O)N2CCCCCC2)cc1 | 3.34%
COCCN1CCN(C(=O)c2cc(COc3ccc(F)cc3Cl)on2)CC1 | -1.75%
COC(=O)c1cc2c(c3c4ccccc4n(S(=O)(=O)c4cccc(C)c4)c13)C(=O)N(Cc1ccccc1)C2 | 1.43%
COc1cccc(CN2C(=O)CCC2(C)C(=O)NC2CCCCCC2)c1 (stereo unspecified) | -2.09%
Cc1ccccc1Nc1scc(-c2ccc(Br)cc2)[n+]1-c1ccccc1C | -0.47%
CCOC(=O)c1cc2n(c1N)-c1ccccc1C2=O | 6.53% (active)
CC(C)CSc1nnc(-c2cccnc2)n1Cc1ccccc1 | -1.13%
Cc1cccnc1NC(=O)Cn1c(=O)oc2ccccc21 | 6.75% (active)
COc1ccc(-c2csc(Cc3nc(O)cs3)n2)cc1 | 10.9% (active)
C=CCNc1nc(Nc2ccc(Cl)cc2)nc(OC)n1 | -0.18%
